PRMT1 inh – PRMT1 (human) inhibition, primary screen; Q99873; inhibition, % at 2.79 µM; 370,000 compounds, 1.3% hits; recombinant PRMT1, activity-based probe fluorescence polarization;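 active means inhibition above about 21% made by adding two undisclosed values, limit read from the data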
MBD2 DNA inh – blocks human MBD2 binding to methylated DNA | Q9UBB5 | TR-FRET, MBD2 binding to methylated oligonucleotide | inhibition, % at 4.4 µM | 370,000 compounds, 0.31% hits | AID 686964; in the data active means inhibition above about 13%
Target sequence (Q9UBB5 whole entry, looked up): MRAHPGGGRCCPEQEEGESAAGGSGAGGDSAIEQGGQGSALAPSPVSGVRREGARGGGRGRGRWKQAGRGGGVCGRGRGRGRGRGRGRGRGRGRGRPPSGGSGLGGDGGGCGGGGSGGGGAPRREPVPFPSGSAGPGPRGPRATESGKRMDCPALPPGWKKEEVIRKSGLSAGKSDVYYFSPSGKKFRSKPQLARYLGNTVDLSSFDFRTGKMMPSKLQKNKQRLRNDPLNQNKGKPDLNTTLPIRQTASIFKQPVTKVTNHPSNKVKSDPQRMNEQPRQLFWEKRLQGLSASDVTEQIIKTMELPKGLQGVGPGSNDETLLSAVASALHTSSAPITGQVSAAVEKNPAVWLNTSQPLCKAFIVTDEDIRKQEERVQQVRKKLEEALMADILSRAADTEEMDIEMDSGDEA
rCAG binder – r(CAG) repeat RNA binding; 370,000 compounds, 1.3% hits; AID 651821; inhibition, % at 3 µM; TO-PRO-1 dye displacement fluorescence;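 active means inhibition above the plate cutoff, the mean of all test compounds on that plate plus 3 SD, cut at about 35% in these data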;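 further: 0% = DMSO alone and 100% = 100 µM mitoxantrone as full dye displacement; higher means more dye released from RNA so lower well fluorescence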
UHRF1 binding – blocks human UHRF1 binding to methylated DNA; UHRF1 binding to methylated oligo, TR-FRET; inhibition, % at 4.4 µM; 370,000 compounds, 0.75% hits; AID 687016; in the data active means inhibition above about 21%;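 further: UHRF1 SRA domain binding a hemimethylated CpG hairpin DNA probe; 0% = median of test compound wells and 100% = reference inhibitor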
LEDGF integ inh – blocks HIV-1 LEDGF/p75-dependent DNA integration. TR-FRET IN-LEDGF/p75 DNA integration, Eu/Cy5. inhibition, % at 3.7 µM. 370,000 compounds, 0.64% hits. AID 743269;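 active means inhibition above the screen-wide mean plus 3 SD, cut at about 13% in these data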;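 further: signal is the Cy5 over europium emission ratio at 671 and 618 nm; 0% = plate median of compound wells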
ABHD5 PLIN5 PPI – blocks binding of human ABHD5 to perilipin-5; Split G. princeps luciferase complementation, luminescence, 4 h; inhibition, % at 4 µM; 360,000 compounds, 0.78% hits;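 active means inhibition above the mean inhibition across every tested compound plus 3 SD, cut at about 22% in these data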;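 further: 0% = DMSO only wells and the 100% control is not disclosed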
rCAG bind conf – r(CAG) RNA repeat binding, confirmation | AID 652065 | shares compounds with rCAG binder | TO-PRO-1 dye displacement fluorescence | 4,300 compounds, 70% hits | inhibition, % at 3 µM;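 active means inhibition above a per-plate cutoff, the mean inhibition of sample wells plus 3 SD, cut at about 35% in these data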;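 further: loss of TO-PRO-1 fluorescence as compound displaces dye from 1x1 AA loop RNA; 0% = DMSO only wells and 100% = 100 µM mitoxantrone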
DNA CAG counter – counter-screen for rCAG RNA binders: DNA CAG dye complex inhibitors; shares compounds with rCAG binder; d(CAG) DNA oligo TO-PRO-1 dye displacement, fluorescence; inhibition, % at 3 µM; 4,300 compounds, 94% hits; AID 652068;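 active means inhibition above its plate's cutoff, the mean test-well inhibition plus 3 SD, cut at about 4.8% in these data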;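 further: 0% = DNA dye mix with DMSO and 100% = 100 µM mitoxantrone; hits displace the dye from DNA and so lower well fluorescence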
dCAG dye DR – counter-screen for rCAG binders: inhibitors of DNA CAG TO-PRO-1 complex. shares compounds with rCAG binder. DNA CAG/GTC duplex TO-PRO-1 dye displacement fluorescence. IC50, µM. 250 compounds, 20% hits; in the data active means IC50 below about 10 µM
* = called active by the depositor; i = inactive; . = not tested or not shown. This is a sample that favours compounds with a hit; in the whole collection about 4.1% have one here.

SMILES	PRMT1 inh	MBD2 DNA inh	rCAG binder	UHRF1 binding	LEDGF integ inh	ABHD5 PLIN5 PPI	rCAG bind conf	DNA CAG counter	others
COc1ccc(C2CC(=O)C(c3ccc(Cl)c(Cl)c3)=CN2Cc2ccccc2)cc1 (configuration not stated)	-6.1	-2.6	6.9	-0.2	2.7	.	.	.
O=C(Nc1ccc2ccccc2c1)c1ccc(NS(=O)(=O)c2ccc(Br)s2)cc1	0.1	-2.8	71.1*	-1.3	0.9	-3.0	87.5*	57.2*
CCOC(=O)c1c(NC(=S)Nc2ccccc2)sc2c1CCCCC2	.	.	.	.	.	-9.3	.	.
O=C(CC1(O)C(=O)Nc2ccc(Br)cc21)c1ccccc1 (configuration not stated)	-10.9	5.3	3.0	-2.5	4.0	-8.9	.	.
O=C(NCCc1ccc(Cl)cc1)c1ccc2c(=O)[nH]c3c(C(=O)NCC4CCCO4)sc(=S)n3c2c1 (configuration not stated)	0.1	-4.9	43.5*	-3.1	1.8	.	85.3*	70.1*
CC1CCN(C(=O)c2ccc3c(c2)OCCO3)CC1	-2.1	0.1	-1.3	-3.3	4.2	-2.7	.	.
Cc1ccc(C(=O)C(C)OC(=O)CNS(=O)(=O)c2ccc(C)cc2)cc1 (configuration not stated)	3.4	3.0	1.2	0.7	0.3	0.8	.	.
O=C1NC(=O)/C(=C\c2ccccc2OCc2ccccc2)S1	3.8	-3.4	68.7*	-1.0	2.2	3.3	57.6*	19.7*
CC(/C=C1\SC(=S)N(NS(=O)(=O)c2ccccc2)C1=O)=C\c1ccccc1	3.0	-0.7	73.6*	1.1	3.6	-5.8	87.0*	53.8*
N#CC1=C(N)SC(N)=C(C#N)C1c1cccc(Oc2ccccc2)c1	-2.9	-4.3	60.4*	-2.4	0.7	1.4	33.8	11.5*
COc1cc(/C=N/NC(=O)[C@H](Cc2c[nH]c3ccccc23)NC(=O)OCC(C)C)cc([N+](=O)[O-])c1O	12.3	-10.7	70.2*	-8.6	0.9	-7.7	48.0*	16.9*
Cc1ccc(S(=O)(=O)N2[C@@H](c3ccc(C(C)(C)C)cc3)C(C(=O)O)=CC[C@H]2c2ccc(Cl)c(Cl)c2)cc1	3.6	0.3	68.4*	-2.5	1.3	-10.8	49.3*	23.9*
Cc1ccccc1CN1CCCCC(NC(=O)Nc2ccccc2)C1=O (configuration not stated)	0.6	-7.4	2.8	-4.4	-0.1	.	.	.
COc1ccc(CCNC(=O)c2cc3c(=O)n4ccccc4nc3n(CCN3CCOCC3)c2=N)cc1	3.1	-0.6	4.3	2.0	-8.5	1.8	.	.
COC(=O)c1sc(-c2ccc(C(C)(C)C)cc2)cc1NC(=O)c1ccccc1C(=O)O	-1.2	-4.2	70.1*	0.1	-0.4	-3.2	83.5*	46.1*
O=C(N/N=C/c1c(O)n(Cc2ccccc2)c(=O)c2ccccc12)c1cccnc1	-3.2	3.1	69.3*	-1.4	-1.7	-1.9	63.7*	24.8*
COc1ccc(C2=CC3=C(Br)C(=O)C(C)(OC(=O)c4cccs4)C(=O)C3=CO2)cc1 (configuration not stated)	16.4	-1.8	48.8*	7.6	8.9	1.9	44.5*	20.7*
CCN(CCN1CCCC1)C(=O)c1cc(COc2ccccc2SC)on1	0.3	-3.3	-2.9	0.6	0.2	5.7	.	.
CN1C(=O)C(=C2CCCCCC2)SC1=S	11.6	6.7	2.3	-0.3	3.6	-12.9	.	.
Cc1ccc([C@@H]2CC=C(C(=O)O)[C@H](c3cccc(Cl)c3)N2S(=O)(=O)c2ccccc2C)cc1	-8.3	0.8	81.8*	-1.0	6.7	-1.4	76.9*	43.4*
CC1=NOC(=O)/C1=C/c1ccc(O)c(Br)c1	-2.1	-1.4	-0.9	2.0	4.8	2.6	.	.
Cc1ccc(-n2[nH]c(C)c(C=Nc3ccc(S(=O)(=O)Nc4nccs4)cc3)c2=O)cc1C	1.8	-1.6	56.1*	-7.6	0.9	-0.5	75.4*	38.0*
COc1ccc(NC(=O)CSc2nc(O)cc(=O)n2-c2ccccc2OC)cc1	.	.	.	.	.	1.3	.	.
COC(=O)[C@]12CCCCC=C1N(Cc1ccc(OC)cc1)C(=O)[C@@H]2CC(=O)NCC12CC3CC(CC(C3)C1)C2	-1.0	-0.8	5.9	-1.5	7.9	.	.	.
Cc1ccc(NC(=O)Cn2cc(C=O)c3ccccc32)cc1	-1.9	0.2	7.1	-0.6	-1.5	0.0	.	.
SMILES	PRMT1 inh	MBD2 DNA inh	rCAG binder	UHRF1 binding	LEDGF integ inh	ABHD5 PLIN5 PPI	rCAG bind conf	DNA CAG counter	others
S=c1[nH]nc(COc2ccccc2)n1/N=C/c1ccccn1	-2.0	0.5	-1.4	-1.6	2.4	-8.1	.	.
COc1ccc(NC(=O)CSc2nc(O)cc(=O)[nH]2)c(OC)c1	15.6	0.1	47.4*	5.9	0.5	1.1	4.2	1.9
CC(C)(Sc1ccc(CCN(CCCCC2CCCCC2)C(=O)NC2CCCCC2)cc1)C(=O)O	1.5	-0.5	48.7*	0.2	7.5	-6.5	54.6*	16.9*	dCAG dye DR=>29.9
CCOc1ccc(Oc2ccc(NS(=O)(=O)c3ccc(CCC(=O)O)cc3)cc2)cc1	-1.0	3.0	42.8*	0.1	-3.3	4.2	38.3*	10.7*
Cc1c(C)n(Cc2ccc(-c3ccccc3C(=O)O)cc2)c2ccc(C(=O)N[C@@H](C)c3ccc(Br)cc3)cc12	0.5	1.6	76.6*	-2.6	4.3	.	77.2*	38.4*
CC(C)=CCC[C@H](C)CC1Cc2[nH]c(=S)[nH]c(=O)c2C(c2ccc(Cl)cc2)O1 (some centres not stated)	3.7	-2.5	35.3*	3.4	-4.5	-5.3	42.3*	15.8*
CCOC(=O)c1c(NC(=O)C(C)Sc2nnc(C)c(=O)[nH]2)sc2c1CCCC2 (configuration not stated)	-2.8	1.5	69.1*	0.1	2.1	-0.5	66.1*	30.0*
CCn1c(COc2ccc(C)cc2)nnc1SCc1cccc(C(F)(F)F)c1	-0.7	-2.1	-3.6	-1.2	0.3	.	.	.
COc1cc([C@@H]2CC=C(C(=O)O)[C@H](c3ccc(C)cc3)N2S(=O)(=O)c2ccc(C)cc2)cc(OC)c1OC	1.2	0.2	34.9*	-0.8	1.4	-6.5	42.1*	8.6*
Cc1ccc(S(=O)(=O)N2[C@@H](c3ccc(Br)cc3)C(C(=O)O)=CC[C@H]2c2ccc(Cl)c(Cl)c2)cc1	6.2	-3.0	86.7*	1.3	1.1	-14.6	82.5*	52.0*
